High-throughput results: PubChem, The Scripps Research Institute Molecular Screening Center
FBW7 act = activators of human E3 ligase FBW7 | 650,000 tested, 0.13% active | normalized activity (activation), % at 26.1 µM | Q969H0 | AlphaScreen FBW7–phospho-cyclin E peptide binding, activator screen; in the data active means normalized activity above about 1.9%;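 further: purified mutant Fbw7 with reduced substrate affinity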
GPR151 ag = activates the human receptor GPR151; Q8TDV0; PathHunter beta-arrestin GPR151 cells, luminescence; activation, % at 11.2 µM; 650,000 tested, 1% active; AID 1508602; in the data active means activation above about 4.9%;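 further: 0% = median of compound wells and 100% = cells with positive control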
MITF primary = blocks human microphthalmia-associated transcription factor; O75030; AlphaScreen MITF homodimerization, bead proximity signal; 650,000 tested, 0.91% active; inhibition, % at 2.6 µM; in the data active means inhibition above about 50%;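 further: 0% = vehicle wells with protein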
Target sequence (O75030 whole entry, looked up): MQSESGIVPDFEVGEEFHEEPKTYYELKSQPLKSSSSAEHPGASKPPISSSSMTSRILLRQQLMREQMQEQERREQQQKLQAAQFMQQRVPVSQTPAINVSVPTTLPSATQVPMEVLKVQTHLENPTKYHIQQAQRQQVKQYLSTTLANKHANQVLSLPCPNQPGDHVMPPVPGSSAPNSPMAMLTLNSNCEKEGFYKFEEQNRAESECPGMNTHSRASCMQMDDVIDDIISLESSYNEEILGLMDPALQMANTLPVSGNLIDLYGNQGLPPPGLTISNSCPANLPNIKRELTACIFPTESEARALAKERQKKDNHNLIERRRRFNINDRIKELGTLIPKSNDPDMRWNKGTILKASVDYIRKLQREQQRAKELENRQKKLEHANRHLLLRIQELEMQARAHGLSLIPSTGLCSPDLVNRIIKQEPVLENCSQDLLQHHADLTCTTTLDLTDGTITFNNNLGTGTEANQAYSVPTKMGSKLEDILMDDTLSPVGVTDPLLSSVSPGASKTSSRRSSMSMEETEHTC
TEAD-YAP inh = TEAD-YAP interaction inhibition. HEK-TIYL cells, TEAD-Gal4/YAP UAS-luciferase luminescence. inhibition, % at 9.12 µM. 640,000 tested, 1.4% active; in the data active means inhibition above about 32%;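 further: 0% = median of test compound wells and 100% = reference inhibitor wells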
MITF confirm = human MITF inhibition, confirmation | shares compounds with MITF primary | 4,700 tested, 16% active | inhibition, % at 2.6 µM | AID 1259372 | AlphaScreen MITF homodimerization, biotin/His-MITF beads;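 active means inhibition above a cutoff derived from the DMSO control wells, cut at about 28% in these data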;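 further: 0% = MITF dimer wells with DMSO only; inhibitors lower the bead chemiluminescence by keeping MITF from dimerizing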
AS interf DR = optically interferes with AlphaScreen signal in dose response; 480 tested, 6% active; shares compounds with MITF primary; IC50, µM; AlphaScreen optical interference counterscreen, cell-free; call rule not given here
AlphaScreen intf2 = AlphaScreen optical interference, counter-screen; shares compounds with MITF primary; LysRS AlphaScreen counterscreen, signal interference, triplicate; inhibition, % at 2.6 µM; 4,700 tested, 7.6% active; AID 1259376;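 active means inhibition above a cutoff derived from the DMSO control wells, cut at about 30% in these data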
* hit, by the source's call. In the library only some 3.5% were active in any assay of this set; here they are far more common.

Results for c1ccc(CN2CCN(C3CCCCC3)CC2)cc1 ?
FBW7 act: -0.4; GPR151 ag: -0.5; MITF primary: 75.0*; TEAD-YAP inh: 4.2; MITF confirm: 13.6; AlphaScreen intf2: 11.9

Results for CC(=O)c1c(C)n(CCC2=CCCCC2)c2ccc(O)cc12 ?
FBW7 act: 0.1; GPR151 ag: -0.9; MITF primary: -6.7; TEAD-YAP inh: -6.5

How did CC(C)N1CCN(Cc2cccc(Br)c2)CC1 do in these assays?
FBW7 act: -0.1; GPR151 ag: -0.3; MITF primary: 81.5*; TEAD-YAP inh: 12.4; MITF confirm: 14.1; AlphaScreen intf2: 12.7

Results for Cc1ccc(N2C(=N)c3ccccc3C2C#N)cc1 (centres undefined) ?
FBW7 act: 0.2; GPR151 ag: 0.4; MITF primary: 10.6; TEAD-YAP inh: -2.0

How did CC/C(=C\c1sc2ccc(OC)cc2[n+]1CC)SC (tested in a mixture with another compound) do in these assays?
FBW7 act: 0.0; GPR151 ag: -0.5; MITF primary: 10.4; TEAD-YAP inh: 3.9

Results for CCCCCCC[n+]1ccc(-c2cc[n+](CCCCCCC)cc2)cc1 ?
FBW7 act: -0.1; GPR151 ag: -0.5; MITF primary: -2.4; TEAD-YAP inh: 17.5

Results for CCOc1cccc(OCC)c2c(C)nc(C)c1-2 ?
FBW7 act: 0.0; GPR151 ag: 1.8; MITF primary: 76.4*; TEAD-YAP inh: 8.2; MITF confirm: 81.9*; AlphaScreen intf2: -2.4

What do the screens show for `COc1ccc(Br)cc1CN1CCN(C(=O)COc2cccc(C)c2)CC1`?
FBW7 act: -0.1; GPR151 ag: -0.2; MITF primary: 57.8*; TEAD-YAP inh: 5.3; MITF confirm: -4.6; AlphaScreen intf2: -7.0

Results for COc1ccccc1OCC(=O)N1CCN(Cc2nc3ccccc3[nH]2)CC1 ?
FBW7 act: -0.5; GPR151 ag: 2.9; MITF primary: 75.2*; TEAD-YAP inh: -12.9; MITF confirm: 7.6; AlphaScreen intf2: 21.8

How did O=C1C2CCN(CC2)C1Cc1ccc(OCCOc2ccccc2)cc1 (centres undefined) do in these assays?
FBW7 act: -0.1; GPR151 ag: 0.4; MITF primary: -16.7; TEAD-YAP inh: -6.1

How did CC(C)Sc1ccc(CC(=O)N2CCN(Cc3nc4ccccc4n3C)CC2)cc1 do in these assays?
FBW7 act: -0.6; GPR151 ag: -1.2; MITF primary: 54.9*; TEAD-YAP inh: 19.7; MITF confirm: 12.1; AlphaScreen intf2: 14.3

How did CN1CC=C(c2noc(CCC(=O)Nc3ccc(Cl)cc3)n2)CC1 do in these assays?
FBW7 act: 0.0; GPR151 ag: 1.2; MITF primary: 72.6*; TEAD-YAP inh: -1.5; MITF confirm: 67.8*; AlphaScreen intf2: 46.1*

What do the screens show for `O=C(COc1ccccc1)N1CCN(C2CC3CCC2C3)CC1` (centres undefined)?
FBW7 act: 0.1; GPR151 ag: -0.5; MITF primary: 11.6; TEAD-YAP inh: 0.3

How did CC1(C)C(c2ccccn2)=[N+]([O-])C(c2cccnc2)N1O (centres undefined) do in these assays?
FBW7 act: 0.3; GPR151 ag: -0.5; MITF primary: 24.0; TEAD-YAP inh: 4.9

What do the screens show for `CCC(C)N1CCN(Cc2cccc(C)c2)CC1` (centres undefined)?
FBW7 act: 0.0; GPR151 ag: 0.7; MITF primary: 36.6; TEAD-YAP inh: -1.2

Results for CCOc1ccc(N2C(=O)/C(=C/c3ccc(C)o3)C(=O)NC2=S)cc1 ?
FBW7 act: -0.2; GPR151 ag: 1.3; MITF primary: 13.7; TEAD-YAP inh: -0.7

How did COc1cc(-c2ccc3c(c2)COC2(CCNCC2)O3)cc(OC)c1OC do in these assays?
FBW7 act: 0.7; GPR151 ag: -1.0; MITF primary: 19.1; TEAD-YAP inh: 13.5

Results for COc1ccc(CN2CCN(c3ccccc3OC)CC2)c(O)c1 ?
FBW7 act: 0.1; GPR151 ag: -1.0; MITF primary: 11.2; TEAD-YAP inh: 0.8

Results for COc1ccc(CCNCc2ccc(OC)c(OC)c2)cc1 ?
FBW7 act: 0.0; GPR151 ag: -1.2; MITF primary: 51.2*; TEAD-YAP inh: 5.7; MITF confirm: -0.8; AlphaScreen intf2: -6.3

Results for CCCCCn1c(=O)c(C(=O)Nc2ccc([N+](=O)[O-])cc2O)c(O)c2ccccc21 ?
FBW7 act: -0.3; GPR151 ag: -0.6; MITF primary: 1.9; TEAD-YAP inh: -7.3

How did COc1cccc(CCNCc2cc(OC)cc(OC)c2)c1 do in these assays?
FBW7 act: 0.2; GPR151 ag: -1.7; MITF primary: 55.3*; TEAD-YAP inh: -2.7; MITF confirm: -3.8; AlphaScreen intf2: -2.9

Results for CCc1ccc(NC(=O)CCc2nc(C3=CCN(C)CC3)no2)cc1 ?
FBW7 act: 0.5; GPR151 ag: -1.5; MITF primary: 65.0*; TEAD-YAP inh: 5.7; MITF confirm: 48.2*; AS interf DR: >6.48; AlphaScreen intf2: 19.0

How did COc1ccc(OC)c(CN2CCN(C(C)C)CC2)c1 do in these assays?
FBW7 act: -0.1; GPR151 ag: -0.4; MITF primary: 71.7*; TEAD-YAP inh: 1.2; MITF confirm: 4.3; AlphaScreen intf2: 4.2

How did CCN1CCN(Cc2cccc(Br)c2)CC1 do in these assays?
FBW7 act: 0.5; GPR151 ag: 0.6; MITF primary: 16.1; TEAD-YAP inh: 5.0

How did CN1CCN(Cc2cccc(F)c2)CC1CCO (centres undefined) do in these assays?
FBW7 act: 0.0; GPR151 ag: -0.1; MITF primary: -14.1; TEAD-YAP inh: 8.7

Results for COc1ccccc1N1CCN(Cc2ccccc2[N+](=O)[O-])CC1 ?
FBW7 act: -0.1; GPR151 ag: -0.6; MITF primary: 6.7; TEAD-YAP inh: 2.9

Results for CC(C)c1ccc(NC(=O)CCc2nc(C3=CCN(C)CC3)no2)cc1 ?
FBW7 act: 0.6; GPR151 ag: 1.8; MITF primary: 31.7; TEAD-YAP inh: -3.1

Results for COc1ccc(CN2CCN(Cc3ccc(Br)cc3)CC2)cc1 ?
FBW7 act: -0.2; GPR151 ag: -0.5; MITF primary: 85.0*; TEAD-YAP inh: 9.3; MITF confirm: -1.8; AlphaScreen intf2: 13.9

What do the screens show for `COc1cccc(CN2CCN(C(C)C)CC2)c1OC`?
FBW7 act: -0.1; GPR151 ag: 1.0; MITF primary: 68.7*; TEAD-YAP inh: 6.2; MITF confirm: 1.0; AlphaScreen intf2: -4.0

What do the screens show for `CCOC(=O)C1C2NC(=S)N(c3ccccc3)C1(C)Oc1c(OCC)cccc12` (centres undefined)?
FBW7 act: -0.4; GPR151 ag: -0.3; MITF primary: 35.4; TEAD-YAP inh: -6.5

Results for O=[N+]([O-])c1cccc(CN2CCN(c3ccc(F)cc3)CC2)c1 ?
FBW7 act: 0.0; GPR151 ag: 1.7; MITF primary: 45.3; TEAD-YAP inh: -4.0

What do the screens show for `CCc1ccc(CN2CCN(Cc3ccccc3Cl)CC2)cc1`?
FBW7 act: -0.3; GPR151 ag: -0.3; MITF primary: 67.6*; TEAD-YAP inh: -2.8; MITF confirm: 4.8; AlphaScreen intf2: 17.6

Results for COc1cccc(CN2CCN(Cc3ccc(F)cc3)CC2)c1 ?
FBW7 act: -0.2; GPR151 ag: -1.1; MITF primary: 72.1*; TEAD-YAP inh: -18.4; MITF confirm: 9.8; AlphaScreen intf2: 13.8
